# Measured values reported in PubChem BioAssay (Tox21).
# Results filed as inconclusive are left out. Some compounds were tested as several samples or in several runs, with calls that do not always agree. The source made the active and inactive calls. Calls come from the whole dose curve; as a rule, active = well fitted cell-killing curve with a large enough effect in the repeat runs; inconclusive = weak or mixed curves, or effect the other way; inactive = flat fitted curve, though single readings scatter.
# Test: qHTS assay to identify small molecule that activate the aryl hydrocarbon receptor (AhR) signaling pathway - cell viability counter screen (AID 743086); note: nearly all actives have a fitted effect of over 45% in size;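 for viability change, negative = cytotoxic: HepG2 liver cells carrying the AhR DRE luciferase reporter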
# Details: HepG2-AhR-luc viability, CellTiter-Fluor, 24 h; series mostly up to 70.3 µM; viability change, negative = cytotoxic: at the top concentration
# Method in brief: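 HepG2-AhR-luc (HG2L7.5c1) cells, 4000/well, were preincubated 5 h at 37C, exposed to compound in qHTS format for 24 hr at 37C, then given CellTiter-Fluor for 30 min; viability was read as fluorescence in the reporter wells.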
# % is set by controls: 0 for no effect and ±100 for the full control effect; potency is the fitted concentration of half-maximal effect.
Structure (SMILES),"viability change, negative = cytotoxic",Potency
Oc1ccc(C(=C(Cl)Cl)c2ccc(O)cc2)cc1,-3.42% (inactive),
Oc1c(Br)c(Br)c(Br)c(Br)c1Br,-3.97% [at 95 µM] (inactive),
CCOc1cc(C(C)(C)C)ccc1C1COC(c2c(F)cccc2F)=N1 (centres undefined),-0.709% (inactive),
Cc1ccc(OP(=O)(Oc2ccccc2)Oc2ccccc2)cc1,14.3% [at 95 µM] (inactive),
COc1ccc(N)cc1N,,63.1 µM (active) and inactive
ClC1=C(Cl)C2(Cl)C3C(Cl)C(Cl)CC3C1(Cl)C2(Cl)Cl (centres undefined),-14.8% (inactive),
CC(C)CC(C)Nc1ccc(Nc2ccccc2)cc1 (centres undefined),,67.4 µM (active)
Clc1ccc(CCC(Cn2ccnc2)Sc2c(Cl)cccc2Cl)cc1 (centres undefined),1.6% [at 32.5 µM] (inactive),
C[C@H]1O[C@@H](O[C@H]2[C@@H](O)C[C@H](O[C@H]3[C@@H](O)C[C@H](O[C@H]4CC[C@@]5(C)[C@H](CC[C@@H]6[C@@H]5CC[C@]5(C)[C@@H](C7=CC(=O)OC7)CC[C@]65O)C4)O[C@@H]3C)O[C@@H]2C)C[C@H](O)[C@@H]1O,,inactive
